An excerpt weighted towards active compounds, which were near 1.5% of everything screened.
hiPSC survival: enhancers of human iPSC single-cell survival | hiPSC single-cell survival, ATPlite luminescence; 100% = ROCK inhibitor wells, 0% = DMSO | survival enhancement, % at 20 µM | 360,000 compounds, 0.044% hits; in the data active means survival enhancement above about 18%;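 further: cells exposed to compounds for 16 hours before the ATP read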
ABCB6 inh MLPCN: inhibitors of human ABC transporter ABCB6 | 360,000 compounds, 0.19% hits | Q9NP58 | fluorescence ratio to DMSO, % at 10 µM | K562-ABCB6 porphyrin accumulation, flow cytometry, 1 h; active compounds read low | AID 602162;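 active means fluorescence ratio to DMSO below 75%, the collection mean minus 3 SD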;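 further: signal is porphyrin accumulated inside mitochondria; 100% equals median channel fluorescence of DMSO control wells; lower ratio means ABCB6 inhibition with less porphyrin fluorescence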
TMEM16A inh: mouse TMEM16A channel inhibition, primary screen; Q8BHY3; HEK293 TMEM16A/YFP iodide influx fluorescence, ionomycin; normalized B-score (activity score, 25-100; higher = stronger inhibition) at 10 µM; 310,000 compounds, 1.2% hits; AID 588511;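 active means ratio plate-corrected score three or more library SD toward inhibition, starting fluorescence score within five deviations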;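 further: score derived from kinetic fluorescence span divided by baseline fluorescence per well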
ANO1 activ: activates or potentiates the mouse TMEM16A chloride channel | Q8BHY3 | HEK293 TMEM16A/YFP-H148Q/I152L, iodide quench fluorescence; active compounds read low | B-score at 10 µM | 340,000 compounds, 0.3% hits | AID 623877;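 active means fluorescence-ratio B-score plate-corrected deviation score at least 3 library SD below zero, with starting fluorescence score within 5 deviations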;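 further: channel opened by trigger with iodide after compound preincubation; score built on the fluorescence ratio of max minus min over baseline; more negative score means more quench and so TMEM16A activation or potentiation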
DAGLB inh: blocks human DAGLB lipase activity; Q8NCG7; HEK293T DAGLB membrane lysate, EnzChek fluorogenic substrate; inhibition, % at 5.17 µM; 340,000 compounds, 0.059% hits; in the data active means inhibition above about 34%;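 further: 0% = enzyme with vehicle and 100% = wells lacking enzyme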
Target sequence (Q8NCG7 whole entry, looked up): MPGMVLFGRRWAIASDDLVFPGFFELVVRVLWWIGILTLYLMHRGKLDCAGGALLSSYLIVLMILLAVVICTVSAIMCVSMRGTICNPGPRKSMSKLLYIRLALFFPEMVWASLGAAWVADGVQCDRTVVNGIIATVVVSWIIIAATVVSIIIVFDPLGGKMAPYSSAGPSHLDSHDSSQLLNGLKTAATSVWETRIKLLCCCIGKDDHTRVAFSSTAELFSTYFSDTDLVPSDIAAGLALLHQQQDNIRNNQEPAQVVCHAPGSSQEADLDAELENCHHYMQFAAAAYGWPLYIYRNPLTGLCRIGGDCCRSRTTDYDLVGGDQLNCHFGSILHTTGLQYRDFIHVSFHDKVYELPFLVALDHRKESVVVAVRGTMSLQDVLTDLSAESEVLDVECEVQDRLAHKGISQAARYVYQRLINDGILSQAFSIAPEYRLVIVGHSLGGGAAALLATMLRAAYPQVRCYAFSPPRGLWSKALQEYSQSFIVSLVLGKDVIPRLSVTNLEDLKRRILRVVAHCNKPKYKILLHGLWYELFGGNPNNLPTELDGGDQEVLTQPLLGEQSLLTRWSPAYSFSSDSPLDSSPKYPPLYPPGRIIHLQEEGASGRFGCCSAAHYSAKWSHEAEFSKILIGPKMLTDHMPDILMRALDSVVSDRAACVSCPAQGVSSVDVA
An asterisk follows results filed as active.

For CCCOc1ccc(C2C(C(=O)c3ccc(C)o3)=C(O)C(=O)N2CCN2CCOCC2)cc1OC (stereo unspecified) the results were hiPSC survival -2, ABCB6 inh MLPCN 108, TMEM16A inh 100*, ANO1 activ inactive and DAGLB inh -1.
Screening COc1ccc(-n2c(=O)cc(N3CCN(c4ccccc4OC)CC3)[nH]c2=O)cc1 returned hiPSC survival 1, ABCB6 inh MLPCN 91, TMEM16A inh inactive, ANO1 activ inactive and DAGLB inh 0.
For C#CCOCCOCCOCCNc1nc(N2CCN(C(=O)CCCCCCCCCCNC(=O)[C@H](CCCCN)n3cc(C[C@@H](C)CC)nn3)CC2)nc(N2CCN(C(=O)CCCCCCCCCCNC(=O)[C@@H]([C@H](C)O)n3cc(C)nn3)CC2)n1 the results were hiPSC survival -4, ABCB6 inh MLPCN 95, TMEM16A inh inactive, ANO1 activ -18* and DAGLB inh 2.
For O=c1c(Br)ccc(Br)cc1Br the results were hiPSC survival 5, ABCB6 inh MLPCN 19*, ANO1 activ inactive and DAGLB inh -14.
COC(=O)C=C1CCC2C3CC(F)C4(O)CC(=O)CCC4(C)C3C(=O)CC12C (stereo unspecified) was read as hiPSC survival 0, ABCB6 inh MLPCN 100, ANO1 activ inactive and DAGLB inh 1.
`CCn1c(=O)c(C(=O)Nc2nc3ccccc3[nH]2)c(O)c2ccccc21` gave hiPSC survival -3, ABCB6 inh MLPCN 117, TMEM16A inh inactive, ANO1 activ -7.8* and DAGLB inh 8.
For CCOc1ccc(CCNC(=O)CSc2nn(-c3ccc(C)c(Cl)c3)c(=S)s2)cc1OCC the results were hiPSC survival -1, ABCB6 inh MLPCN 102, TMEM16A inh inactive, ANO1 activ -6* and DAGLB inh -3.
CCOc1cc(CNCc2ccncc2)cc(Br)c1OCc1ccc(F)cc1 was read as hiPSC survival -2, ABCB6 inh MLPCN 98, TMEM16A inh 100*, ANO1 activ inactive and DAGLB inh -3.
For COc1cccc(OCc2cc(C(=O)N(C)Cc3nccn3C)no2)c1 the results were hiPSC survival 0, ABCB6 inh MLPCN 101, TMEM16A inh inactive, ANO1 activ inactive and DAGLB inh 0.
For O=C(NCc1ccc2c(c1)OCO2)c1nn(-c2ccccc2)c(=O)c2ccccc12 the results were hiPSC survival -2, ABCB6 inh MLPCN 65*, TMEM16A inh inactive, ANO1 activ inactive and DAGLB inh -3.
Screening N#C/C(=C\c1ccc(O)c(O)c1)C(=O)N1CCc2ccccc21 returned hiPSC survival -2, ABCB6 inh MLPCN 93, TMEM16A inh 25*, ANO1 activ inactive and DAGLB inh 34.
For C#CCOCCOCCOCCNc1nc(N2CCN(C(=O)CCCCCCCCCCNC(=O)[C@@H](CCC(=O)O)n3cc(CCCCCN)nn3)CC2)nc(N2CCN(C(=O)CCCCCCCCCCNC(=O)[C@H](CO)n3cc(CCCCCN)nn3)CC2)n1 the results were hiPSC survival 0, ABCB6 inh MLPCN 89, TMEM16A inh inactive, ANO1 activ inactive and DAGLB inh 1.
`CC(C)(C)c1cc(O)c(C(C)(C)C)cc1O` gave TMEM16A inh 100*.
CN(Cc1ccccc1)C1=CC(=[N+]2CCCC2)CC(C)(C)C1 was read as hiPSC survival 0, ABCB6 inh MLPCN 98, TMEM16A inh inactive, ANO1 activ inactive and DAGLB inh -1.
`CCCC(=O)Nc1ccc(C(=O)NNC(=S)NC(=O)c2cccs2)cc1` gave hiPSC survival 3, ABCB6 inh MLPCN 96, TMEM16A inh inactive, ANO1 activ inactive and DAGLB inh 2.
For CSc1cccc(NC(=O)/C=C/c2cccc(Cl)c2)c1 the results were hiPSC survival -1, ABCB6 inh MLPCN 96, TMEM16A inh 100*, ANO1 activ inactive and DAGLB inh -6.
For O=[N+]([O-])c1cccnc1N1CCC(c2cc(-c3cccc(C(F)(F)F)c3)n[nH]2)CC1 the results were hiPSC survival -1, ABCB6 inh MLPCN 107, TMEM16A inh 100*, ANO1 activ inactive and DAGLB inh 4.
For C=CCn1c(SCC(=O)Nc2nccs2)nnc1-c1cc2cccc(OC)c2o1 the results were hiPSC survival 3, ABCB6 inh MLPCN 72*, TMEM16A inh inactive, ANO1 activ inactive and DAGLB inh 3.
CN(C(=O)COc1ccccc1C(=O)NCCOc1ccccc1)c1ccccc1 was read as hiPSC survival 0, ABCB6 inh MLPCN 86, TMEM16A inh 25*, ANO1 activ inactive and DAGLB inh -4.
CCc1ccc(CNC(=O)c2cc3c(C)nc4ccccc4c3o2)cc1 was read as hiPSC survival -2, ABCB6 inh MLPCN 94, TMEM16A inh inactive, ANO1 activ inactive and DAGLB inh -4.
O=C(Nc1ncc([N+](=O)[O-])s1)c1ccccc1Br was read as hiPSC survival 0, ABCB6 inh MLPCN 98, TMEM16A inh 100*, ANO1 activ inactive and DAGLB inh 2.
O=C(CCc1nc(-c2ccccc2)c(-c2ccccc2)o1)OCc1ccc(Br)cc1 was read as hiPSC survival 4, ABCB6 inh MLPCN 98, TMEM16A inh inactive, ANO1 activ inactive and DAGLB inh -13.
For Cc1ccc(S(=O)(=O)NCc2ccccc2)cc1C(=O)N1CCN(S(=O)(=O)c2ccccc2F)CC1 the results were hiPSC survival -4, ABCB6 inh MLPCN 96 and DAGLB inh -3.
Screening CC(C)(C)c1ccc(C(=O)NC(=S)NNC(=O)c2cccs2)cc1 returned hiPSC survival 2, ABCB6 inh MLPCN 93, TMEM16A inh 100*, ANO1 activ inactive and DAGLB inh 6.
For Oc1ccc(C[C@H]2CNC(=S)N2CC2CCCN2C[C@H](Cc2ccccc2)N2C[C@H](Cc3ccc(O)cc3)N(CCc3ccccc3)C2=S)cc1 (stereo partly specified) the results were hiPSC survival -1, ABCB6 inh MLPCN 108 and DAGLB inh 4.
`O=C(Nc1ccccc1)c1cc(S(=O)(=O)NCc2ccncc2)ccc1Cl` gave hiPSC survival 0, ABCB6 inh MLPCN 94, TMEM16A inh inactive, ANO1 activ inactive and DAGLB inh 4.
For Cc1cccc(OCC(=O)N(Cc2nnc(-c3ccccc3Cl)o2)C2CC2)c1 the results were hiPSC survival 0, ABCB6 inh MLPCN 95, ANO1 activ -29* and DAGLB inh -1.
Screening Cc1cc(C)c(NC(=O)COC(=O)Cc2cccs2)c(C)c1 returned hiPSC survival 0, ABCB6 inh MLPCN 98, TMEM16A inh inactive, ANO1 activ inactive and DAGLB inh -2.

Compound activity: PubChem BioAssay, several laboratories
